Source: the supplement of paper PMC8728848
This is one part of a sample in which the strongest signals are shown more often than they occur.

Tests used:
Assay in all cases: glycan array binding signal (z-score within array); higher = stronger binding
Details in all cases: glycan notation: IUPAC condensed, linker removed
[1] = biological target: GlcNAc(b1-3)Gal(b1-4)GlcNAc
Outline: (§1)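 Glycan array data were curated from 3228 arrays in the Consortium for Functional Glycomics database and kept only where the protein sequence was available. Glycan names were converted to IUPAC-condensed notation, and columns mapping to the same glycan were averaged. The binding signal is a within-array Z-score, averaged across arrays of the same protein sequence at different concentrations or buffers and across linkers. Negative Z-scores can be read as non-binding.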

[2] = biological target: GlcNAc(b1-3)Gal(b1-4)GlcNAc(b1-3)Gal(b1-4)GlcNAc(b1-3)Gal(b1-4)GlcNAc(b1-3)Gal(b1-4)GlcNAc(b1-2)[GlcNAc(b1-3)Gal(b1-4)GlcNAc(b1-3)Gal(b1-4)GlcNAc(b1-3)Gal(b1-4)GlcNAc(b1-3)Gal(b1-4)GlcNAc(b1-6)]Man(a1-6)[GlcNAc(b1-3)Gal(b1-4)GlcNAc(b1-3)Gal(b1-4)GlcNAc(b1-3)Gal(b1-4)GlcNAc(b1-3)Gal(b1-4)GlcNAc(b1-2)Man(a1-3)]Man(b1-4)GlcNAc(b1-4)[Fuc(a1-6)]GlcNAc
Outline: as §1

[3] = biological target: GlcNAc(b1-4)Gal(b1-4)GlcNAc
Outline: as §1

GlcNAc(b1-6)GalNAc = biological target: GlcNAc(b1-6)GalNAc
Outline: as §1

[4] = biological target: Man(a1-2)Man(a1-3)[Man(a1-6)]Man(a1-6)[Man(a1-2)Man(a1-3)]Man(b1-4)GlcNAc(b1-4)GlcNAc
Outline: as §1

[5] = biological target: Neu5Ac(a2-3)Gal(b1-3)[Fuc(a1-4)]GlcNAc
Outline: as §1

[6] = biological target: Neu5Ac(a2-3)Gal(b1-4)[Fuc(a1-3)]GlcNAc
Outline: as §1

[7] = biological target: Neu5Ac(a2-3)Gal(b1-4)[Fuc(a1-3)]GlcNAc(b1-6)[Neu5Ac(a2-3)Gal(b1-3)]GalNAc
Outline: as §1

Neu5Ac(a2-6)Gal = biological target: Neu5Ac(a2-6)Gal
Outline: as §1

[8] = biological target: Neu5Ac(a2-6)Gal(b1-4)GlcNAc(b1-2)Man(a1-3)Man(b1-4)GlcNAc(b1-4)GlcNAc
Outline: as §1

[9] = biological target: Neu5Ac(a2-6)Gal(b1-4)GlcNAc(b1-2)Man(a1-6)[Gal(b1-4)GlcNAc(b1-2)Man(a1-3)]Man(b1-4)GlcNAc(b1-4)GlcNAc
Outline: as §1

[10] = biological target: Neu5Ac(a2-6)Gal(b1-4)GlcNAc(b1-3)Gal(b1-4)GlcNAc(b1-3)Gal(b1-4)GlcNAc(b1-2)Man(a1-3)[Neu5Ac(a2-6)Gal(b1-4)GlcNAc(b1-3)Gal(b1-4)GlcNAc(b1-3)Gal(b1-4)GlcNAc(b1-2)Man(a1-6)]GalNAc
Outline: as §1

[11] = biological target: Neu5Ac(a2-6)Gal(b1-4)GlcNAc(b1-3)Gal(b1-4)GlcNAc(b1-6)[Gal(b1-3)]GalNAc
Outline: as §1

[12] = biological target: Neu5Ac(a2-6)Gal(b1-4)GlcNAc(b1-3)[Neu5Ac(a2-6)Gal(b1-4)GlcNAc(b1-6)]GalNAc
Outline: as §1

[13] = biological target: Neu5Ac(a2-6)Gal(b1-4)GlcNAc(b1-6)GalNAc
Outline: as §1

[14] = biological target: Neu5Ac(a2-6)GlcNAc(b1-4)GlcNAc
Outline: as §1

[15] = biological target: Neu5Ac(a2-8)Neu5Ac(a2-3)[GalNAc(b1-4)]Gal(b1-4)Glc
Outline: as §1

[16] = biological target: Neu5Ac(a2-8)Neu5Ac(a2-8)Neu5Ac(a2-3)Gal(b1-4)Glc
Outline: as §1

[17] = biological target: Neu5Ac(a2-8)Neu5Ac(a2-8)Neu5Ac(a2-8)Neu5Ac(a2-3)[GalNAc(b1-4)]Gal(b1-4)Glc
Outline: as §1

[18] = biological target: Neu5Ac9Ac(a2-3)Gal(b1-3)GlcNAc
Outline: as §1

[19] = biological target: Neu5Ac9Ac(a2-3)Gal(b1-4)GlcNAc
Outline: as §1

B1: CC1G-11630 (Coprinopsis cinerea), A8P462 (protein)
chain: MTTEAKIKLKAVVYWELVFDYDNSSNTGEITQSYTVKISQTSTRSTFASEVSTTTIDTLTKNNQEVDVGASYGAISANVSASWEHSEEVNNMLEKTTQTSTEDTYTVETEETRSYTIGPGGMLSLFQKHFSGPGMHVAFDVFTTDLELAKERTEIDIDVDVEAIRFVREIRVVYTDIMSEAPGDHVREINGKNPDINYGFNGKFVWLVPEQTRKTAQALTNVEFVSQAESDDRYWDLAAGAGGSNRYLIPVYDTNNKDKIYELALWRSDSYITHDKVKAAGWSGTTGDINSGRGGTYLNLVWKTRHAY
glycan array binding signal (z-score) [1]: -0.538 | glycan array binding signal (z-score) [2]: 5.85 | glycan array binding signal (z-score) [3]: -0.152 | glycan array binding signal (z-score) (GlcNAc(b1-6)GalNAc): -0.182 | glycan array binding signal (z-score) [4]: -0.164 | glycan array binding signal (z-score) [5]: -0.138 | glycan array binding signal (z-score) [6]: -0.567 | glycan array binding signal (z-score) [7]: 0.186 | glycan array binding signal (z-score) (Neu5Ac(a2-6)Gal): -0.074 | glycan array binding signal (z-score) [8]: -0.49 | glycan array binding signal (z-score) [9]: 15.9 | glycan array binding signal (z-score) [10]: 2.1 | glycan array binding signal (z-score) [11]: 0.078 | glycan array binding signal (z-score) [12]: 0.001 | glycan array binding signal (z-score) [13]: 2.18 | glycan array binding signal (z-score) [14]: -0.717 | glycan array binding signal (z-score) [15]: 0.069 | glycan array binding signal (z-score) [16]: -0.108 | glycan array binding signal (z-score) [17]: -0.33 | glycan array binding signal (z-score) [18]: 0.279 | glycan array binding signal (z-score) [19]: -0.202
